PubChem BioAssay (NCI)
Compounds without any hit were thinned out: in the full panel of roughly 79,000, 15% have a hit. Values without a mark were called inactive. Active and inactive are the calls of the source. Cut-off read from the data, not from the text of the source: active = growth inhibition above about 70%; inactive = the rest.

What was measured:
[1] = NCI Yeast Anticancer Drug Screen. Data for the rad50 strain (AID 155);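 note: 0% = growth of vehicle-only cultures of the same strain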; conditions: S. cerevisiae rad50 strain growth inhibition; at 50.0 µM; stronger effect = higher value
Summary of the method: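 DNA repair mutant yeast, compound exposure, growth read-out; inhibition is taken relative to vehicle.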

[2] = NCI Yeast Anticancer Drug Screen. Data for the mec2-1 strain (AID 157); conditions: S. cerevisiae mec2-1 strain, at 50.0 µM, stronger effect = higher value
Summary of the method: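 mec2-1 yeast strain, carrying an alteration in DNA damage repair or cell cycle control, was exposed to compounds; growth inhibition was measured relative to vehicle-treated controls.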

[3] = NCI Yeast Anticancer Drug Screen. Data for the sgs1 mgt1 strain (AID 161);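 note: 0% = growth of cultures given vehicle only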; conditions: S. cerevisiae sgs1 mgt1 strain, at 50.0 µM, stronger effect = higher value
Summary of the method: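 Compounds are added to genetically altered yeast, and growth is compared with cultures given vehicle alone to give percent inhibition.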

[4] = NCI Yeast Anticancer Drug Screen. Data for the cln2 rad14 strain (AID 165);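 note: 0% = growth equal to vehicle treated cultures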; conditions: S. cerevisiae cln2 rad14 strain, at 50.0 µM, stronger effect = higher value
Summary of the method: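 Yeast carrying cln2 and rad14 alterations (cell cycle control and DNA damage repair) were exposed to compounds. Growth inhibition was measured against vehicle-treated controls.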

[5] = NCI Yeast Anticancer Drug Screen. Data for the bub3 strain (AID 167); conditions: S. cerevisiae bub3 mutant strain, at 50.0 µM, stronger effect = higher value
Summary of the method: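 In this screen, a yeast mutant lacking normal mitotic checkpoint function is challenged with compound. Relative growth versus vehicle gives the inhibition value.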

[6] = NCI Yeast Anticancer Drug Screen. Data for the mlh1 rad18 strain (AID 175); conditions: S. cerevisiae mlh1 rad18 strain growth inhibition; at 50.0 µM; stronger effect = higher value
Summary of the method: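 Growth inhibition of the yeast strain was measured after compound exposure and expressed relative to vehicle-treated controls. The strain carries defined defects in DNA damage repair.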

| SMILES | growth inhibition [1] [%] | growth inhibition [2] [%] | growth inhibition [3] [%] | growth inhibition [4] [%] | growth inhibition [5] | growth inhibition [6] [%] |
| --- | --- | --- | --- | --- | --- | --- |
| Cc1cc2ccccc2c[n+]1CC(=O)CC([O-])(C(F)(F)F)C(F)(F)F | 2.85 | 3.25 | -5.65 | 4.1 | 16.4% | -14.9 |
| CC(O)C1(O)C(O)CC(OC2c3cc4c(c(O)c3[C@@H]3C[C@@]2(C)OC32C=c3cc[nH]c3=N2)C(=O)c2cccc(O)c2C4=O)OC1C (some centres not stated) | 63.5 | 41.1 | 60 | 50.4 | 52% | 67.6 |
| O=C(Nc1ccc(F)cc1)c1cc2c(cc1Cl)Sc1nccn1S2(=O)=O | -7 | -4 | -8.8 | 16.9 | 3.55% | 2.7 |
| CC1CSC(=S)N1C(=O)N1C(=S)SCC1C (configuration not stated) | -42.4 | -56.8 | -52.9 | -10.8 | -43.9% | -35.5 |
| CCCC(=O)Oc1cc(C)ccc1C(C)(C)C | -17.9 | -22.6 | -12.3 | -33.6 | -35.6% | -42 |
| O/N=C(/CC(O)(C(F)(F)F)C(F)(F)F)c1ccccc1 | -9.1 | -18 | -7.9 | -38.8 | -6.9% | 11.8 |
| O=C1NC(=O)C(c2ccc(O)cc2)N1 (configuration not stated) | -21.1 | -14.8 | -4.6 | -30.9 | 0.2% | -10.2 |
| Nc1c(Cl)cnn2nnnc12 | -7.5 | -17.4 | -15.6 | -11.9 | 2.95% | -4.25 |
| Cc1cccc(C)c1NC(=O)C(=O)CC(=O)CO | -9.45 | -18.3 | 14.1 | 10.8 | 21% | -6.25 |
| CCOC(=O)C(=O)c1cn(C)c(=O)n(C)c1=O | 12.1 | 2.85 | 1.3 | 3.8 | 0.9% | 10.6 |
| Cc1ccc(NC(N)=O)cc1 | -33.5 | -43.9 | -24.1 | 10.7 | -1.05% | -5.9 |
| COc1ccc2ccc3c(OC(C)=O)ccc(CCN(C)C(C)=O)c3c2c1OC(C)=O | 19.1 | 25.9 | 18.9 | 31.5 | 2.25% | 4.85 |
| O=C(CCCCC(=O)NC1c2ccccc2Oc2ccccc21)NC1c2ccccc2Oc2ccccc21 | 35.2 | 12.1 | 31 | 32 | 9.25% | 31.4 |
| CCCCN(CCCC)C(=O)OCC | 30.2 | 8.3 | 6.35 | 12.4 | 19.2% | 14.5 |
| CS(=O)(=O)OC12CC3CC(CC(C3)C1)C2 | 7.3 | -9.1 | -11.8 | -26.5 | -0.75% | 5.55 |
| CC1=C[P+](c2ccccc2)(c2ccccc2)c2ccccc2O1 | 58 | 57.6 | 66.8 | 34.6 | 72.3% (active) | 63.1 |
| Cc1cccc(NC(=O)Nc2ccccc2Cl)c1C | 11.2 | 5.15 | 0.65 | -3.65 | -2.3% | -9.45 |
| CCc1ccccc1NC(=O)C1=C(C)NC(C)=C(C(=O)Nc2ccccc2CC)C1c1ccc(NC(C)=O)cc1 | -11.1 | 19.8 | 3.25 | 13.6 | 11.4% | -4.25 |
| NC(CCCCC(N)C(=O)c1ccccc1)C(=O)c1ccccc1 (configuration not stated) | -11.9 | -7.45 | -4.85 | -15.9 | 1.55% | 3.25 |

| SMILES | growth inhibition [1] [%] | growth inhibition [2] [%] | growth inhibition [3] [%] | growth inhibition [4] [%] | growth inhibition [5] | growth inhibition [6] [%] |
| --- | --- | --- | --- | --- | --- | --- |
| C=CCCCCCCCCCCCCCCCCCC | -3.55 | -3.8 | 2.8 | 5.9 | -5.3% | 6.2 |
| NC(=O)c1ccc(I)cc1 | 1.75 | 9.3 | 4 | -30.1 | -37% | 8.25 |
| N#CCc1c(-c2ccccc2)n(S(=O)(=O)c2ccccc2)c2ccccc12 | 4.45 | -2.55 | -20.6 | 8.45 | -9.9% | -5.3 |
| O=C(O)C1C(CCl)=C1CCl | -15.8 | 20.7 | 2.35 | -11.3 | 4.7% | -2.9 |
| CN(C)c1nc(Cl)nc2c1ncn2-c1ccccc1 | 9.85 | -23.2 | 3.1 | -10.7 | -31.4% | -5.1 |
| CC(=O)/C=C(\c1ccccc1)c1c(O)c2ccccc2oc1=O | -2 | 9.15 | 4.45 | 7.2 | 3.85% | 6.15 |
| COc1cc2c(c(OC)c1OC)-c1c(cc3c(c1OC)OCO3)C1OC2C(C)C1C (configuration not stated) (tested in a mixture with another compound) | -23.6 | -55 | -9 | -20.4 | -20.6% | -39.2 |
| CCN(C)C(=O)NC(C)=O | 2.65 | 11.1 | -17.9 | -14 | 2.5% | 15 |
| N#CC1(Cc2ccccc2[N+](=O)[O-])c2ccccc2C2C(N1C(=O)c1ccccc1)C2(Cl)Cl (configuration not stated) | -2.5 | 23.7 | 9.7 | -4.3 | 3.15% | 6.95 |
| N#Cc1c(N)nc([Se]CC(=O)c2ccc(Cl)cc2)c(C#N)c1-c1ccco1 | -7.45 | -3.45 | 2.3 | 9.4 | 4.1% | 10.9 |
| O=C1N/C(=N\OCCc2ccccc2)CC(NOCCc2ccccc2)N1 (configuration not stated) | -0.2 | 18.8 | 2.25 | -11.6 | 40.5% | 7.5 |
| CCCC1(O)c2ccccc2-c2ccccc21 | 12.1 | 17.9 | -5.6 | 14.9 | 26.4% | 17 |
| Cc1cc(C)c(C(=O)CSC(=N)N)c(C)c1 | -4.45 | 11.3 | 7.5 | -6.6 | 9.55% | 2.4 |
| BrCCCCCOc1ccc(-c2c3ccccc3c(-c3ccc(OCCCCCBr)cc3)c3ccccc23)cc1 | 11.4 | 18.1 | 12.8 | 0.05 | -12.9% | 12.8 |
| N#Cc1c(N2CCCC2)ncn(Cc2ccccc2)c1=O | 0.7 | 12.8 | 0.2 | -30.8 | 7.15% | 4.7 |
| S=C(NCN1CCOCC1)NCN1CCOCC1 | -14.8 | 5.75 | -5.2 | -2.7 | 2.05% | -16 |
| O=C(CCN(CCC(=O)c1ccccc1)CCC(=O)c1ccccc1)c1ccccc1 | 22.2 | 11.8 | -5.05 | -31.3 | 0.9% | 26.9 |
| Cn1c(=O)c2snnc2n(C)c1=O | -2.75 | -2.65 | -2.65 | -9.5 | 2.9% | -16.6 |
